# PAX8 reporter = lowers PAX8-driven luciferase in RMG-I cells; RMG-I TPO-luciferase reporter, SteadyGlo, 24 h; inhibition, % at 12.6 µM; actives 1.2% (n = 360,000); AID 652154;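 active = mean replicate inhibition at least 60% with every replicate also reaching 60%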;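 note: luciferase light reporting Pax8 driven TPO promoter activity; plate controls were median of neutral control wells for no effect and mitoxantrone controls for full effect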
# GAA850 FXN act = increases GAA850 frataxin promoter reporter activity; HEK293 lucGAA850 FXN promoter luciferase reporter, 24 h; percent of 10 µM SAHA response; activation, % at 6 µM; actives 0.56% (n = 360,000); AID 540364;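 active = activation above the average of all compounds screened plus 3 SD, cutoff fixed separately per campaign, cut at about 7.5% in these data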;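 note: 0% = DMSO wells and 100% = 10 µM SAHA wells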
# F508del corr = CFTR F508del correction in bronchial cells. actives 0.36% (n = 350,000). activity (quench increase), % at 7.58 µM. CFBE cells, YFP halide quenching; stimulated with forskolin plus potentiator P3; % fluorescence drop versus neutral controls;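 active = mean added fluorescence quench of at least 8% versus neutral control, with both replicates also reaching 8%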;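 note: cells transiently co-express mutant CFTR-F508del with the halide-sensitive YFP; corrector assay measuring rescue of mutant channel to the surface after 24 h compound exposure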
# EWS-Fli block = EWS/Fli transcriptional activity inhibition. A673 NR0B1-luciferase reporter, viability-normalised. AID 651661. inhibition, % at 12.6 µM. actives 0.67% (n = 350,000);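 active = mean inhibition of at least 50% after viability correction, with every replicate also passing that limit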;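 note: firefly luciferase signal divided by Alamar Blue viability fluorescence both relative to DMSO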
# Env fusion inh = inhibitors of HIV Env-mediated cell fusion. HeLa-JRFL Env/CEM21 cell fusion, luciferase. inhibition, % at 12.3 µM. actives 1.1% (n = 360,000);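 active = mean replicate inhibition score of at least 50 and every replicate individually at or above 50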;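 note: 0% = plate neutral controls and 100% = maraviroc near 300 nM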
# The depositor's hits bear a star; / = not tested or not shown; [ ] = dose if it differs, or a comment. Compounds with a hit are over-represented: about 2.5% of the library has one in this group of screens.
SMILES,PAX8 reporter,GAA850 FXN act,F508del corr,EWS-Fli block,Env fusion inh
CN1c2ccc(-c3ccccc3)cc2[C@H]2[C@H](CCN2S(=O)(=O)c2ccccc2F)[C@H]1CO,26,/,1,-6,/
Cc1noc(C)c1COc1ccc(C(=O)N2CCN(S(=O)(=O)c3ccc(F)cc3)CC2)cc1,8,-1,26*,-1,3
Cc1cc(C)c2nc(C)cc(N/N=C/c3ccc(O)cc3)c2c1,94*,0,-13,67*,-118
CN(CC(=O)Nc1ccc(Cl)c(C(F)(F)F)c1)C(=O)C1(c2ccccc2)CC1,15,-4,-3,-3,56*
CO[C@@H]1CN(C)C(=O)c2cc(NC(=O)C3CC3)ccc2OC[C@H](C)N(Cc2ccncc2)C[C@H]1C,-2,/,0,12,/
O=C(CSc1nc2ncccc2[nH]1)Nc1c(F)cc(F)cc1Br,-8,-3,0,-5,3
CCS(=O)(=O)N1CC(=O)N2[C@H](C1)[C@@H](c1ccc(C#CCC(C)C)cc1)[C@@H]2CO,19,/,10*,1,/
Cc1nc2ccc(NC(=O)CCS(=O)(=O)c3ccccc3)cc2s1,-37,2,-1,-54,-22
CCCC(=O)Nc1ccc2c(c1)OC[C@H](C)N(Cc1ccc(-c3ccccn3)cc1)C[C@@H](C)[C@H](OC)CN(C)C2=O,/,/,0,-10,/
C[C@H](CO)N1C[C@H](C)[C@H](CN(C)Cc2ccccc2)Oc2ccc(NS(=O)(=O)c3ccc(Cl)cc3)cc2C1=O,15,/,-2,6,11[16.7 µM]
O=C(C[C@H]1CC[C@H](NS(=O)(=O)c2cccc(F)c2)[C@@H](CO)O1)N1CCCCC1,0,/,1,3,-22[16.7 µM]
C[C@H](CO)N1C[C@H](C)[C@@H](CN(C)S(=O)(=O)c2ccc(Cl)cc2)OCCCC[C@H](C)Oc2ccc(NS(=O)(=O)c3ccc(Cl)cc3)cc2C1=O,87*,/,0,13,-48[16.7 µM]
CC(C)CC(=NNC(=O)c1ccncc1)c1cc(Cl)ccc1O,/,-6,16*,-1,33
Cn1nnnc1Sc1ncnc2scc(-c3ccc[nH]3)c12,99*,-8,-3,-16,-12
CC[C@H]1C(c2ccc(F)cc2)=NN(c2ccccc2)[C@@H]1CO,-8,0,0,-14,60*
NS(=O)(=O)c1cc(C2(O)NC(=O)c3ccccc32)ccc1Cl (stereo not drawn),-18,2,11*,-4,10
O=C(C[C@@H]1C[C@H]2c3cc(NS(=O)(=O)c4ccc(F)cc4)ccc3O[C@H]2[C@@H](CO)O1)NCc1ccc(Oc2ccccc2)cc1,91*,/,1,59*,-306[16.7 µM]
C[C@@H]1CN([C@@H](C)CO)C(=O)c2cccc(NC(=O)c3ccncc3)c2O[C@H]1CN(C)S(=O)(=O)c1cccs1,/,/,2,-2,/
O=C(C[C@@H]1CC[C@H]2[C@@H](COC[C@@H](O)CN2C(=O)c2ccncc2)O1)NCc1cccc(F)c1,2,/,0,-7,8[16.7 µM]
O=C(C[C@@H]1C=C[C@H](NC(=O)Nc2cccc(F)c2)[C@@H](CO)O1)NCC1CCCCC1,11,/,-1,-7,9[16.7 µM]
Cc1cccc(NC(=S)N/N=C/c2ccc([N+](=O)[O-])s2)c1,/,3,/,/,105*
C[C@@H]1CCCCO[C@@H](CN(C)Cc2ccncc2)[C@H](C)CN([C@@H](C)CO)C(=O)c2cc(NC(=O)CCCCCC(=O)Nc3ccccc3N)ccc2O1,5,/,-4,3,/
C[C@@H]1CN([C@@H](C)CO)C(=O)c2cc(NS(=O)(=O)c3cn(C)cn3)ccc2O[C@@H]1CN(C)Cc1ccc(C(=O)O)cc1,/,/,0,-4,/
COc1cc2sc(-c3ccc(S(C)(=O)=O)cc3)c(C(=O)NCc3ccc(C)o3)c2cc1OC,5,0,-2,7,-2
Cc1ccc(S(=O)(=O)N(C)C[C@@H]2Oc3ccc(NS(=O)(=O)c4ccccc4)cc3CC(=O)N([C@H](C)CO)C[C@@H]2C)cc1,2,/,-1,4,100*[16.7 µM]
SMILES,PAX8 reporter,GAA850 FXN act,F508del corr,EWS-Fli block,Env fusion inh
CCCNC(=O)N1CC2(C1)[C@@H](c1ccccc1)[C@@H](CO)N2CC1CCOCC1,-14,/,-1,-3,/
CCCNC(=O)C[C@H]1CC[C@@H]2[C@@H](COc3ccc(NC(=O)c4cccc(C(F)(F)F)c4)cc3C(=O)N2C)O1,16,/,1,4,65*[16.7 µM]
CCCCOC(=O)c1[nH]c2c(c1C)C(=O)CC(c1cc(OC)c(OC)c(OC)c1)C2 (stereo not drawn),45,-5,0,28,64*
C[C@H](CO)N1C[C@H](C)[C@@H](CN(C)Cc2ccc(Cl)c(Cl)c2)OCCCC[C@H](C)Oc2ccc(NS(=O)(=O)c3ccc(Cl)cc3)cc2C1=O,101*,/,3,8,-18[16.7 µM]
O=C(Cc1nn[nH]n1)NCc1ccccc1Cl,/,-1,/,/,/
O=C1/C(=C\c2ccc(O)cc2)SC(=S)N1Cc1ccccc1,-15,0,26*,14,-3
O=C(C[C@H]1C[C@@H]2c3cc(NS(=O)(=O)c4ccc(F)cc4)ccc3O[C@@H]2[C@@H](CO)O1)NCc1ccccc1,20,/,-2,4,10[16.7 µM]
C[C@@H]1CN([C@@H](C)CO)C(=O)c2cc(C#CCN(C)C)cnc2O[C@H]1CN(C)C(=O)c1ccc2c(c1)OCO2,/,/,-2,-5,-2[16.7 µM]
c1ccc2c(c1)[nH]c1ccccc12,/,2,-4,-11,/
CC(C)CC#Cc1ccc2c(c1)O[C@@H](CN(C)C)[C@H](C)CN([C@H](C)CO)S2(=O)=O,/,/,4,17,18[16.7 µM]
CCOCCOC(=O)COC(=O)c1ccccc1NC(=O)c1ccccc1,-17,0,11*,3,7
O=C(C[n+]1cccc(CNC(=O)c2ccc(OC(F)F)cc2)c1)Nc1ccc(SC(F)F)cc1,67*,-1,/,/,5
CCN(CCn1cccn1)C(=O)CC1C(=O)NCCN1CCc1ccccc1 (stereo not drawn),15,1,-4,0,88*
O=C(c1ccc(F)cc1)N1CC(=O)N2[C@H](CO)[C@@H](c3ccc(/C=C/c4ccccc4)cc3)[C@@H]2C1,69*,/,1,-5,/
C[C@H](CO)N1C[C@H](C)[C@@H](CN(C)Cc2ccc(Cl)c(Cl)c2)Oc2ccc(N(C)C)cc2CC1=O,75*,/,-3,-1,42[16.7 µM]
CCN(CC)C1=CC2=CC(=C(C#N)C#N)CCC2CC1 (stereo not drawn),21,-3,40*,45,9
COc1ccc(C(=O)Nc2ccc3c(c2)C(=O)N(C)C[C@@H](OC)[C@@H](C)CN(C(C)=O)[C@H](C)CO3)cc1,/,/,-1,-2,/
Nc1ncnc(N2CCc3ccccc32)c1[N+](=O)[O-],-48,-10,-1,-14,67*

# Screening results deposited in PubChem by several laboratories.
